Measured values: the supplement of paper PMC11732987, “Enantioselective OTUD7B fragment discovery through chemoproteomics screening and high-throughput optimisation” (Communications Chemistry, 2025)

Key:
Assay in all cases: log2 ratio of Biotin-Ahx-Ub-VS probe labelling (fragment/DMSO); higher = less target engagement (more negative = stronger competition), active = hit call of the paper (q ≤ 0.05, log2 ratio ≤ -1)
Conditions in all cases: compound concentration: 200 uM; treatment time: 3 h
USP42 = biological target: T1, USP42 (UniProt Q9H9J4)
T1 sequence (whole entry): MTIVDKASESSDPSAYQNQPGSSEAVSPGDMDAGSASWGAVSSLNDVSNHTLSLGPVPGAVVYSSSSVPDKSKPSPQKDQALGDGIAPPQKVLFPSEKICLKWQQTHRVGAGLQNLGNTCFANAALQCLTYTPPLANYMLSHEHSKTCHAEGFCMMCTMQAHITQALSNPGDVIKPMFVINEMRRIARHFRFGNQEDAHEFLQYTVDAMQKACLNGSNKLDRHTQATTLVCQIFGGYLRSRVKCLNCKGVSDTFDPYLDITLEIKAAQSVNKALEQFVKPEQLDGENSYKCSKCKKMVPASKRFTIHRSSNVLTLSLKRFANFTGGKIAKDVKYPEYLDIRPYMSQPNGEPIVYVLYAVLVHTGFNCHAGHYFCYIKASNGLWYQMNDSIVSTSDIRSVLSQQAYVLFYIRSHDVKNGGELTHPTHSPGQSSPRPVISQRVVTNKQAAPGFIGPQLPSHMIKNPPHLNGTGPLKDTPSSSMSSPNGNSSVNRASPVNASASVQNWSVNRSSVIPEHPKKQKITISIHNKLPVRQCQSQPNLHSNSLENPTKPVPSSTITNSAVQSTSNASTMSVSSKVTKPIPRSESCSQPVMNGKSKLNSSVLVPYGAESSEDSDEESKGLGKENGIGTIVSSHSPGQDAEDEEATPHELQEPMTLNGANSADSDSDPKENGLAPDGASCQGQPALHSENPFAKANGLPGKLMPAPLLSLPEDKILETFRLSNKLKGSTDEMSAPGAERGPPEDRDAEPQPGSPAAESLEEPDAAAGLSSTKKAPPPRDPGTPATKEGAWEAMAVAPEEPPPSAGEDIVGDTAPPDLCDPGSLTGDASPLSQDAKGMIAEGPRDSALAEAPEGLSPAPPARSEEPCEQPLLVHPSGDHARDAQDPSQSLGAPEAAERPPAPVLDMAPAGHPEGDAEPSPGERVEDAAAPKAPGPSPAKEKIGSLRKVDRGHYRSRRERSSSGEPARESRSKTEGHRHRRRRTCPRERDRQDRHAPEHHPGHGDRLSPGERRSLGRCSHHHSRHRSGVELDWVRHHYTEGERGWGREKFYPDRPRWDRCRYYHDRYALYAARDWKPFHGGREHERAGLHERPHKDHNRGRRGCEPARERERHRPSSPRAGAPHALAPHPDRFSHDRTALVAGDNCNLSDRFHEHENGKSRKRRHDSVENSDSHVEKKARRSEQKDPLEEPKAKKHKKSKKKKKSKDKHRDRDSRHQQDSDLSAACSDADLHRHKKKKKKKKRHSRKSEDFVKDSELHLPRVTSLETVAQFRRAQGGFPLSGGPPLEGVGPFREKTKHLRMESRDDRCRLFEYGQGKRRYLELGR
In short: (§1)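 HEK293T lysate, 495 µg per sample in Tris/CHAPS/IGEPAL buffer with protease inhibitors, was treated in triplicate with fragment at 200 µM or vehicle for 3 h and then with Biotin-Ahx-Ub-VS at 0.5 µM final for 1 h. Labelled DUBs were NeutrAvidin-enriched, digested with LysC and trypsin, and run by diaPASEF LC-MS/MS. Spectronaut label-free quantities were global-median-normalised, and values are average log2 fragment/vehicle ratios by unpaired t-test on proteins with ≥2 unique peptides.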

USP46 = USP46 (UniProt P62068)
In short: as §1

USP47 = biological target: T2, USP47 (UniProt Q96K76)
T2 sequence (whole entry): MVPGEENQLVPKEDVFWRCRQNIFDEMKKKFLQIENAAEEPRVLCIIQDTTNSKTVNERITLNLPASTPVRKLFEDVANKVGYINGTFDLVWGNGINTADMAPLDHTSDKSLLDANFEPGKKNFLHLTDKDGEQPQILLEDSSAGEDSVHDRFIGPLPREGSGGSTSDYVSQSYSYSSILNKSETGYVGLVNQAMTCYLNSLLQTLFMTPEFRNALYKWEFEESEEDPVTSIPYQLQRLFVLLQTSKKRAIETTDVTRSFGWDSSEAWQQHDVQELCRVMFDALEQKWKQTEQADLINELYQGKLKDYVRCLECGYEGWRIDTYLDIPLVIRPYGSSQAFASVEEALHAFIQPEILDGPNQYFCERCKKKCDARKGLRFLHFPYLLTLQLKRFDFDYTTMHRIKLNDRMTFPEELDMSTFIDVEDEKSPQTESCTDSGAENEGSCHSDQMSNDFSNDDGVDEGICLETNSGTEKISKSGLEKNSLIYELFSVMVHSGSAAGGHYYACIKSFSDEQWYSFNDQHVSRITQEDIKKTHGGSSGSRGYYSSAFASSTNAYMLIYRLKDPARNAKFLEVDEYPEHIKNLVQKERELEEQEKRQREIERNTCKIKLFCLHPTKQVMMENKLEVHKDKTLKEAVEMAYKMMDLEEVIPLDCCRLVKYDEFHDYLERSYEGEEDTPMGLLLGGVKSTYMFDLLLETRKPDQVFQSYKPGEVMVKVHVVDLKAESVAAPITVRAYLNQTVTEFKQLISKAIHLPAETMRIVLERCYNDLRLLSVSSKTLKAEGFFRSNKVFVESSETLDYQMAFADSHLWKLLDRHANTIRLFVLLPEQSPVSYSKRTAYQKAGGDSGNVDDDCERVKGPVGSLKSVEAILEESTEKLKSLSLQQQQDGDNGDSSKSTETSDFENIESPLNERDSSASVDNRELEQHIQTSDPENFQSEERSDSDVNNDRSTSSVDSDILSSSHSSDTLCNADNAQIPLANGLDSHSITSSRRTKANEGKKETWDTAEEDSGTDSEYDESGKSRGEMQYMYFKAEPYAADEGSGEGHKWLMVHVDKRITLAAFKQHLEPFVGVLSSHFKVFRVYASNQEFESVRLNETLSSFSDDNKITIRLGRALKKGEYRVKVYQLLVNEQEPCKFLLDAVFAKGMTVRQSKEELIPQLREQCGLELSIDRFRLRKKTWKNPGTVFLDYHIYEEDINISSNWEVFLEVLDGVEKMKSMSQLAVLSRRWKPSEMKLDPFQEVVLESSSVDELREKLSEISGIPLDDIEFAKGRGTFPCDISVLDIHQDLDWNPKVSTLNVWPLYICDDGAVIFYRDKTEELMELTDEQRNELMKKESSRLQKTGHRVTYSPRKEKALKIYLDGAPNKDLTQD
In short: as §1

USP48 = biological target: T3, USP48 (UniProt Q86UV5)
T3 sequence (whole entry): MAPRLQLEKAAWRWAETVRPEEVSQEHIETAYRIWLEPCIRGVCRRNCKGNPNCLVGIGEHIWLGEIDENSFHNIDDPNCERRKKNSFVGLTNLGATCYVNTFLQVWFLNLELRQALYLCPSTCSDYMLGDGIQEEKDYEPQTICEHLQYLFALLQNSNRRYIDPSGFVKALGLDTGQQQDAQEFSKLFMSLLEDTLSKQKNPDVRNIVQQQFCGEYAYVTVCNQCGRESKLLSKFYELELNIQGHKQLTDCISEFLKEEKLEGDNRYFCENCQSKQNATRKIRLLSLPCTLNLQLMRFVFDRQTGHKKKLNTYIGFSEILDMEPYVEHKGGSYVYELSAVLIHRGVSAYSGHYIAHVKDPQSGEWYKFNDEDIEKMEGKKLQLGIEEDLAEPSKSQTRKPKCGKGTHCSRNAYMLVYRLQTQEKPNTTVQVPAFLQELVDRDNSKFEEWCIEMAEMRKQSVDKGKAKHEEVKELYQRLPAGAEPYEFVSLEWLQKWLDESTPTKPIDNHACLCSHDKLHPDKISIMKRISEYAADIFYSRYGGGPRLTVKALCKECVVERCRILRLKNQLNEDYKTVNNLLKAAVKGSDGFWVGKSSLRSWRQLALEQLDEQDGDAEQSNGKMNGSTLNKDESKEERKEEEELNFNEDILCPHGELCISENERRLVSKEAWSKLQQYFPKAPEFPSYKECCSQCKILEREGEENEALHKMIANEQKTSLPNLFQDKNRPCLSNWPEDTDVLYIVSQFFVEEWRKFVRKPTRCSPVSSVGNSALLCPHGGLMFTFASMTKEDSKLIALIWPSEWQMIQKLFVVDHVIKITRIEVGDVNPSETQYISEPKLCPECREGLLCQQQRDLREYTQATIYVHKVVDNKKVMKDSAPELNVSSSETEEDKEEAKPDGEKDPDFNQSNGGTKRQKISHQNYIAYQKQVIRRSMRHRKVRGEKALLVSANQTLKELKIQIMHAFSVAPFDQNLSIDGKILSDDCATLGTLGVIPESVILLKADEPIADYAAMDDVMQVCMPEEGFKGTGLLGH
In short: as §1

USP5 = biological target: T4, USP5 (UniProt P45974)
T4 sequence (whole entry): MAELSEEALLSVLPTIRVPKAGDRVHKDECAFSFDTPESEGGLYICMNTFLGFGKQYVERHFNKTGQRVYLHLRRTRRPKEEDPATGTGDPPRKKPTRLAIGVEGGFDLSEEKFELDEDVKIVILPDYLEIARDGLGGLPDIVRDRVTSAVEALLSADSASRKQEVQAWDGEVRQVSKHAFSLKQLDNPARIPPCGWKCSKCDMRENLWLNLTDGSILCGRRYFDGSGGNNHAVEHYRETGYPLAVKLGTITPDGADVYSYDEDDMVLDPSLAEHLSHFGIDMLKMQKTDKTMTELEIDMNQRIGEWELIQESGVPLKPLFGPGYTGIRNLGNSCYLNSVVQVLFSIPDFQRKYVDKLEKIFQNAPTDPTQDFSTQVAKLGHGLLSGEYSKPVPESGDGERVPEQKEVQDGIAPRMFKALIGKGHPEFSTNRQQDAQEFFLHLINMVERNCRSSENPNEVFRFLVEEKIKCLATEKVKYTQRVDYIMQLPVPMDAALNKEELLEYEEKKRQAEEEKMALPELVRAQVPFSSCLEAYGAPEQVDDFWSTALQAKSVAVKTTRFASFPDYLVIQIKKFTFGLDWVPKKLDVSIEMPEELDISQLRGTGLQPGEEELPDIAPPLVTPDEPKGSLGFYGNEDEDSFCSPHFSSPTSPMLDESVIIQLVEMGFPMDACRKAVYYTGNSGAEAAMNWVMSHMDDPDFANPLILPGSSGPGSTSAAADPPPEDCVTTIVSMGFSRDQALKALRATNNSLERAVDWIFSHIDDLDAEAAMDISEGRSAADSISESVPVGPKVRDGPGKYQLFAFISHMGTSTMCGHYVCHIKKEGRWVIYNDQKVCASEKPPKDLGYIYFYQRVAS
In short: as §1

USP54 = USP54 (UniProt Q70EL1)
In short: as §1

USP7 = USP7 (UniProt Q93009)
In short: as §1

USP8 = biological target: T5, USP8 (UniProt P40818)
T5 sequence (whole entry): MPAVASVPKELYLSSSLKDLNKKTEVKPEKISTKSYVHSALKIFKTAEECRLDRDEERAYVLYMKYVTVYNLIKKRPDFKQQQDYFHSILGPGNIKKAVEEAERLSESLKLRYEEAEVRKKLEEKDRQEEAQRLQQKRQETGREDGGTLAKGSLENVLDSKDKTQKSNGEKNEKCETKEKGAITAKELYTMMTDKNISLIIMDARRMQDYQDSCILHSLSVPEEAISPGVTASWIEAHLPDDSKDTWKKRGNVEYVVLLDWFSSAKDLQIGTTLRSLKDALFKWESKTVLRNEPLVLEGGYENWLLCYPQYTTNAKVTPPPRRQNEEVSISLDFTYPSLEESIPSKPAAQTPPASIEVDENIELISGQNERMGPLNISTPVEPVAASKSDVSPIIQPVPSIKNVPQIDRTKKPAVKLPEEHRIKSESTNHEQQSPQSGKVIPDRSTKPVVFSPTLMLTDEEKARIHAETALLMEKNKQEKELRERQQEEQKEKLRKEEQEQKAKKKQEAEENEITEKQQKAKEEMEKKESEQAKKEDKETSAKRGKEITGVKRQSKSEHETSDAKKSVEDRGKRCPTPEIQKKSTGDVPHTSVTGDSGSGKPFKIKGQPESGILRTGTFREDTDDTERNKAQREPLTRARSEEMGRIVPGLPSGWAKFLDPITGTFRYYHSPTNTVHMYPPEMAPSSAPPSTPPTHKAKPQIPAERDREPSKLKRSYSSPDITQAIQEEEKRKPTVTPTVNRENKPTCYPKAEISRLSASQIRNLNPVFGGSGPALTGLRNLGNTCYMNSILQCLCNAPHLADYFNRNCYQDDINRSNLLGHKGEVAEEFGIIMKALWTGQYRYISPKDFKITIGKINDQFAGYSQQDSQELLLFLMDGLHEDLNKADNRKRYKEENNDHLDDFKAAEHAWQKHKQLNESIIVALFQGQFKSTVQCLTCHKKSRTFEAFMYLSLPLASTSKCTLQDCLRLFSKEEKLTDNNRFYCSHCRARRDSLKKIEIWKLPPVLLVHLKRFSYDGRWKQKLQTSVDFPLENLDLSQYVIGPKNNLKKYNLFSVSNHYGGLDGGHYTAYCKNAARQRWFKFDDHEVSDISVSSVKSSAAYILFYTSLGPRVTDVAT
In short: as §1

USP9X = USP9X (UniProt Q93008)
In short: as §1

UniProt O00487 = biological target: UniProt O00487
In short: as §1

Measured: log2 ratio of Biotin-Ahx-Ub-VS probe labelling

Chain of USP9X (Q93008 whole entry): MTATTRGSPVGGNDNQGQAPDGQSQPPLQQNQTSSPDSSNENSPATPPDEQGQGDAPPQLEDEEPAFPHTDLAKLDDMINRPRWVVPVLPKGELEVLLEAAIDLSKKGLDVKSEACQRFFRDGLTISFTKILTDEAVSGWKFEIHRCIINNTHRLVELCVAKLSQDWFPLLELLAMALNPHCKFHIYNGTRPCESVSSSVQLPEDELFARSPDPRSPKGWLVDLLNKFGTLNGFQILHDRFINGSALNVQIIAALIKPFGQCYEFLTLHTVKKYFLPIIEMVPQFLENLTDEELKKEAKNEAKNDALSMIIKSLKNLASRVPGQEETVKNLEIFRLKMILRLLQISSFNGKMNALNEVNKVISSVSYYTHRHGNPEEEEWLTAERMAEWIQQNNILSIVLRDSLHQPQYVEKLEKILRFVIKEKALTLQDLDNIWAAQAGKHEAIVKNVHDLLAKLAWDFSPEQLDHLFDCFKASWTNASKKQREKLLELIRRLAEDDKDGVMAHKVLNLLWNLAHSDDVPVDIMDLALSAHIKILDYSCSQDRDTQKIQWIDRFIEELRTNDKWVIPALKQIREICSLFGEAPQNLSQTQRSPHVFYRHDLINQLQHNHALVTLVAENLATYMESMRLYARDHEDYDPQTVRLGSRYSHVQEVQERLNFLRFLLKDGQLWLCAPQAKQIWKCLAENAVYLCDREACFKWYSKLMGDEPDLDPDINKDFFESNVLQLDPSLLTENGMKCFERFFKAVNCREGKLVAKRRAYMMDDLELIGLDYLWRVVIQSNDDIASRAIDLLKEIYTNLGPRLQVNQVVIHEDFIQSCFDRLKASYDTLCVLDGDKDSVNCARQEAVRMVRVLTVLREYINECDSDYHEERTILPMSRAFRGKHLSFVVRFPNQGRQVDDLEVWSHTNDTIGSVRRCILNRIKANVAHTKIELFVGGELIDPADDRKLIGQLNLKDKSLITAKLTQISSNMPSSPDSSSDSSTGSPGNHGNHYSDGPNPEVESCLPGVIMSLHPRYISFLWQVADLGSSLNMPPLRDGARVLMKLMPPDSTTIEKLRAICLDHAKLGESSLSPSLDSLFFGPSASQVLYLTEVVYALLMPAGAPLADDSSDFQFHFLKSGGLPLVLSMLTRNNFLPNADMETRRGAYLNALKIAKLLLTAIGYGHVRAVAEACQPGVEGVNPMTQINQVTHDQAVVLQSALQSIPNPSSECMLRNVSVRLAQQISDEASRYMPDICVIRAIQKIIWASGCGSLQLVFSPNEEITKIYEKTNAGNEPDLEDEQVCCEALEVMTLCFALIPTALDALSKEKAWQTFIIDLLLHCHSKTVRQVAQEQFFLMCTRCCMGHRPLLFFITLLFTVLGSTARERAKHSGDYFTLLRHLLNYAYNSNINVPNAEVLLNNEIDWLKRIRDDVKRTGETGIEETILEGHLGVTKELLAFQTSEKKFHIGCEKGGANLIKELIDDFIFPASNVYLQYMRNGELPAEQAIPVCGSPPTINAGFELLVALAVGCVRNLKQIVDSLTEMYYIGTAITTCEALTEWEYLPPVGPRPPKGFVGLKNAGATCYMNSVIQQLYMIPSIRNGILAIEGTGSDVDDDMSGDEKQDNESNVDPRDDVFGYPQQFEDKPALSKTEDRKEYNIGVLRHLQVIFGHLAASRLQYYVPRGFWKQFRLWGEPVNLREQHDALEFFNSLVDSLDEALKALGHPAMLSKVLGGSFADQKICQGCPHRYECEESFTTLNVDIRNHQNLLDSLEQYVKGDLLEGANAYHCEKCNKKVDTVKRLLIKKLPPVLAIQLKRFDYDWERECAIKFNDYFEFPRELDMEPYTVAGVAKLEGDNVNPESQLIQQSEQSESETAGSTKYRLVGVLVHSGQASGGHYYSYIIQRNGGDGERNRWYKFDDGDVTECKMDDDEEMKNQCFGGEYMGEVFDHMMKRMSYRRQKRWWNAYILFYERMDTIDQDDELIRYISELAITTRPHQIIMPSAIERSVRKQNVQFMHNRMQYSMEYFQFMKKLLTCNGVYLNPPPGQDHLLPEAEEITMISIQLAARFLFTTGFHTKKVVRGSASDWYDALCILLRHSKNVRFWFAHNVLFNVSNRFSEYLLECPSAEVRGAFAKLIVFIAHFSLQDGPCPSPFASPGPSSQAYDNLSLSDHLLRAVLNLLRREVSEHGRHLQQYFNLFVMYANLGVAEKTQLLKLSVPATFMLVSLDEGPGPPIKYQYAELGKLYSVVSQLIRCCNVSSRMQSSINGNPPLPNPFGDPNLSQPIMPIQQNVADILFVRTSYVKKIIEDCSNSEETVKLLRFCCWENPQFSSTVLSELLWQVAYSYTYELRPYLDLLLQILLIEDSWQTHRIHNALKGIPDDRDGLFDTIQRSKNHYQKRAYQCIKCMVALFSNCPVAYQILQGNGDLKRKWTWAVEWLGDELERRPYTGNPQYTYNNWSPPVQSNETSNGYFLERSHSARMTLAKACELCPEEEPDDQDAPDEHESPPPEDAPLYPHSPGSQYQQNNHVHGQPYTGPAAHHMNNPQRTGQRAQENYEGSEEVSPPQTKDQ
Chain of USP7 (Q93009 whole entry, looked up): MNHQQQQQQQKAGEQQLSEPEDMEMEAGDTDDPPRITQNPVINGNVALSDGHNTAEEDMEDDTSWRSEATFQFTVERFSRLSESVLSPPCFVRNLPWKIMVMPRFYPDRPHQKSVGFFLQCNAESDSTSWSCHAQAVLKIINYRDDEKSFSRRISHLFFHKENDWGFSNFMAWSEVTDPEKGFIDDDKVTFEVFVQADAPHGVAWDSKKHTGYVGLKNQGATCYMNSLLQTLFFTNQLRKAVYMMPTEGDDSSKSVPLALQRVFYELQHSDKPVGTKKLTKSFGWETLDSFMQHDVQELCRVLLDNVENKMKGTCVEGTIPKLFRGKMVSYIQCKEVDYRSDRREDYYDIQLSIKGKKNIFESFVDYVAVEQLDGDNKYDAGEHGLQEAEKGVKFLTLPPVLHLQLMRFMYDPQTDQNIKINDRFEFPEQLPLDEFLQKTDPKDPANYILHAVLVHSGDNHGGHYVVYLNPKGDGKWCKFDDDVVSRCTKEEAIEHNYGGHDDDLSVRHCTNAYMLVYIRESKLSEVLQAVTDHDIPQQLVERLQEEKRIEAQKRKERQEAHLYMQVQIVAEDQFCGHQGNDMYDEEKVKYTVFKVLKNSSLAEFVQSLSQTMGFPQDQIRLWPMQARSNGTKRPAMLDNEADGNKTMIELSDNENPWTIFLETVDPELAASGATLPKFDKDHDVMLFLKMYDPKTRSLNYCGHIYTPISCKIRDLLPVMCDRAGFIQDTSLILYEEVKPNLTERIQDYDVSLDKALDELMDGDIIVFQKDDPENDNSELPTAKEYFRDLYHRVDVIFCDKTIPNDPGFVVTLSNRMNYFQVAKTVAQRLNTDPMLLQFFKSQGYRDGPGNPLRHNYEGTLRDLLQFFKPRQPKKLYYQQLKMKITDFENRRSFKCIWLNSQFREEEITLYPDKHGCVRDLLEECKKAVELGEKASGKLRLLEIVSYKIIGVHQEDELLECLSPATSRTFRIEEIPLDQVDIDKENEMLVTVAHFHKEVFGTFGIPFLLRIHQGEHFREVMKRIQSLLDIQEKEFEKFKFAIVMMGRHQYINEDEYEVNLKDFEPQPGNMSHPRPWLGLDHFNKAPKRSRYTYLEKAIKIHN
Chain of USP46 (P62068 whole entry): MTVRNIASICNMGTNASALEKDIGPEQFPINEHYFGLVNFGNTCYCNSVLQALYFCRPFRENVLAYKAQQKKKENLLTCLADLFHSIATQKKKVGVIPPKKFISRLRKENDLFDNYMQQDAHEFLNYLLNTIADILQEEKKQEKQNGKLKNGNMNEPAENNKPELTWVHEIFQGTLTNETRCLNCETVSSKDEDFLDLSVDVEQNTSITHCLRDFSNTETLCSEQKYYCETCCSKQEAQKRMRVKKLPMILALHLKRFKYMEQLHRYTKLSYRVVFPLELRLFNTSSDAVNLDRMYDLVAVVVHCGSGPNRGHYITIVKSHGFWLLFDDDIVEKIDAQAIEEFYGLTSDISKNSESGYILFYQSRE
Chain of UniProt O00487 (O00487 whole entry): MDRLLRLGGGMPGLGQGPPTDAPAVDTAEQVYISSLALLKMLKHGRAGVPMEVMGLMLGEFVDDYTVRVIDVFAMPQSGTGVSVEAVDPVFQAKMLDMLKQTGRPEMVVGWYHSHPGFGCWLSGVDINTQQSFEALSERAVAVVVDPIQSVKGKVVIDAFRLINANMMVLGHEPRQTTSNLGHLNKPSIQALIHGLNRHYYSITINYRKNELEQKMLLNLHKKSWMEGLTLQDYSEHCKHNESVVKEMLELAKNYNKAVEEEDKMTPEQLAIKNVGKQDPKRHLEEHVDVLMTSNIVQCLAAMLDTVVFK

O=C(CCl)N1CCC(O)(Cc2ccc(F)cc2)C1 (stereo not given)
inactive: USP42 0.0317 | USP46 -0.0773 | USP47 -0.574 | USP48 -0.434 | USP5 0.465 | USP54 -0.501 | USP7 -0.133 | USP8 -0.169 | USP9X 0.0751 | UniProt O00487 -0.0616
